A-T KAP1 phos – qHTS Assay for Identifying a Potential Treatment of Ataxia-Telangiectasia. AID 485349, 2010. actives 0.19% (n = 320,000). F2112 A-T fibroblasts, KAP-1 phosphorylation AlphaLISA; neocarzinostatin DNA damage 30 min before lysis. Potency, µM (highest dose often 57.5 µM), most hits filed as activators; note: nearly all actives have a fitted effect of over 45% in size
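hTERT-immortalized A-T patient fibroblasts (F2112), 500 cells/well in OPTI-MEM, 1% FBS, got compounds for 60 min, then NCS for 30 min at 37C. Lysates were then assayed for phospho-KAP-1 by AlphaLISA (anti-pKAP1 donor, anti-KAP1 acceptor beads), 6 hr at 25C.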
RGS4 inh – Inhibitors of Regulator of G Protein Signaling (RGS) 4: qHTS; Regulator of G-protein signaling 4 (Homo sapiens), P49798; Transcreener GDP fluorescence polarization, RGS4-accelerated GTP hydrolysis; Potency, µM (series often up to 114 µM), actives largely listed as inhibitors; actives 0.039% (n = 390,000); note: nearly all actives have a fitted effect of over 75% in size
Target sequence (P49798 whole entry, looked up): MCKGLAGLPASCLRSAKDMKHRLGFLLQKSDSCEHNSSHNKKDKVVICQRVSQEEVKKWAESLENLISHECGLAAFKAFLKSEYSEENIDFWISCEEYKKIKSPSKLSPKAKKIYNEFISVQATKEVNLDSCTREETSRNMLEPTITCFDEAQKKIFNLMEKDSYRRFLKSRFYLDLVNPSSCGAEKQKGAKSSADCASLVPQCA
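MLSMR compounds (23 nl, pin-transferred) preincubated 10 min at room temperature with a 500nM (2x) first reagent, then RGS4 at 900nM (2x) plus Transcreener GDP mix added; fluorescence polarization (620/688 nm) read before and after 90 min at 30 °C.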
TRPML1 inh – qHTS for Inhibitors of the Human Mucolipin Transient Receptor Potential 1 (TRPML1); activity change, negative = inhibition, % (no concentration beside the values); actives 0.02% (n = 390,000); AID 624415, 2012; TRPML1-inducible cells, Ca2+ dye fluorescence, FDSS; active compounds read low; inhibition of EC80 agonist-evoked calcium signal; in the data active = activity change below about -50%; inconclusive = between about -30% and that limit;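 note: stimulus is agonist 54-4 at its EC80 concentration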
Target sequence (Q9GZU1 whole entry, looked up): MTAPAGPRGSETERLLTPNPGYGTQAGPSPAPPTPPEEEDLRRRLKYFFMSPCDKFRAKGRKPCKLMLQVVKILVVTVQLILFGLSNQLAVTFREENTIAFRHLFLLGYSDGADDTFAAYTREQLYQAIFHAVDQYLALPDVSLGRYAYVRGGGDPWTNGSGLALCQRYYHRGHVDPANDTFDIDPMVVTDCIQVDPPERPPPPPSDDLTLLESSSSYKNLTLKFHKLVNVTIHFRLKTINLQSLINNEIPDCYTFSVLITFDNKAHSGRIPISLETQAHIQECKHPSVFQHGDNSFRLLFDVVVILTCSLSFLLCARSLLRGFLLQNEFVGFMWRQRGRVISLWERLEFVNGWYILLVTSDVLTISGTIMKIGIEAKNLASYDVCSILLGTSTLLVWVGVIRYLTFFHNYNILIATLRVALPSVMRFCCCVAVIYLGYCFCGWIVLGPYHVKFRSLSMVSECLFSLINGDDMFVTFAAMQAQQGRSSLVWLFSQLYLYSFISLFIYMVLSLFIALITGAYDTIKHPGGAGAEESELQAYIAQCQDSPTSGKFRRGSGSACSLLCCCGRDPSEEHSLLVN
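Calcium fluorescence in TRPML1-DL cells induced overnight with Tet: a 110 s read after compound pin addition, then a 110 s antagonist read after challenge with 54-4 at 4 uM final (EC80).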
TRPML1 agonist – qHTS for Agonists of the Human Mucolipin Transient Receptor Potential 1 (TRPML1); TRPML1-expressing cells, Ca2+ dye fluorescence, FDSS; activation, % (test concentration not listed); actives 0.12% (n = 410,000); AID 624414, 2012; in the data active = activation above about 50%; inconclusive = mostly about 30% to 49%
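Kinetic FDSS Ca2+ read in Tet-induced TRPML1-DL cells (ABD Ca8 dye plus quencher, 45-90 min RT loading): baseline, then compound, then 110 s agonist window; EC80 agonist 54-4 at 4uM final added afterwards for a 110 s antagonist window.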
TRPV1 agonist – HTS Assay for Compounds that Act as Agonists of the Vanilloid Receptor 1 | Transient receptor potential cation channel subfamily V member 1 (Homo sapiens), Q8NER1 | TRPV1-expressing cells, Fluo-8 calcium influx, agonist mode | activation, % at 8.33 µM | actives 0.19% (n = 320,000) | AID 540275, 2011; in the data active = activation above about 80%; inconclusive = between about 30% and that limit
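Cells expressing TRPV1 were dye-loaded with Fluo-8 and read kinetically: 10 s baseline, 3 min after compound (agonist portion), then 2 min after EC20 capsaicin (allosteric enhancer portion). Calcium-bound dye fluorescence at 480/520 nm.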
TRPV1 potentiator – HTS Assay for Compounds that Act as Potentiators of the Vanilloid Receptor 1; Transient receptor potential cation channel subfamily V member 1 (Homo sapiens), Q8NER1; TRPV1-expressing cells, Fluo-8 calcium influx, capsaicin EC20 potentiation; potentiation, % at 8.33 µM; actives 0.02% (n = 320,000); in the data active = potentiation above about 80%; inconclusive = between about 30% and that limit
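Cells expressing TRPV1 were dye-loaded with Fluo-8 and read kinetically: 10 s baseline, 3 min after compound (agonist portion), then 2 min after EC20 capsaicin (allosteric enhancer portion). Calcium-bound dye fluorescence at 480/520 nm.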
Of the large screens only hits and unclear results are named; the others gave an inactive call. In the library only some 0.5% were active in any assay of this set; here they are far more common. Unless noted, calls come from the whole dose curve; as a rule, active = well fitted curve in the direction sought with a large enough effect; inconclusive = small, poorly fitted or top-dose-only effect, or another doubt; inactive = no such curve, though single readings can be large; an effect the other way counts as inactive or inconclusive.

O=C(c1ccc(-c2cccc(C(F)(F)F)c2)o1)N1CCOCC1	TRPV1 agonist 86
Cc1cc2nc3c(=O)n(CCc4ccccc4)c(=O)[nH]c3nc2cc1N	TRPML1 agonist 114.0, TRPV1 agonist inconclusive
O=C(Nc1ccc(C(F)(F)F)cc1)c1ccc2ncsc2c1	TRPV1 agonist 90
COc1ccc(C(=O)C=Cc2ccc3c(c2)OCO3)cc1OC	none (no result: A-T KAP1 phos, RGS4 inh, TRPV1 agonist, TRPV1 potentiator)
CC(C)(C)OC(=O)[C@H](Cc1ccccc1)NC(=O)c1nc[nH]c1C(=O)NCC(=O)OCc1ccccc1	TRPV1 agonist inconclusive
c1ccc(CCc2nc(-c3cccnc3)no2)cc1	none
C=CCOc1c(Br)cc(CNc2ccc3[nH]c(=O)[nH]c3c2)cc1OCC	TRPV1 agonist 87
Nc1ccc2nc3c(=O)n(C4CCCCC4)c(=O)[nH]c3nc2c1	TRPML1 agonist 80.0, TRPV1 agonist inconclusive
CC1CCN(S(=O)(=O)c2ccc(Cl)cc2)CC1	none
Cn1cncc1C#Cc1c(-c2ccc(S(C)(=O)=O)cc2)sc2ccccc12	none (no result: TRPV1 agonist, TRPV1 potentiator)
CCN(CC)CC(=O)NCC1(c2ccccc2)CCCC1	none
Cc1cccc(N2CCN(C(=O)NC3CCCCC3)CC2C)c1 (stereo unspecified)	TRPV1 agonist 93
CCc1nnc(NC(=O)CSc2nnc(-c3ccccc3O)o2)s1	none
Cc1ccccc1N(CC(=O)NC1CCCC1)C(=O)c1oc(C(C)(C)C)cc1C	TRPML1 agonist 70 (no result: A-T KAP1 phos)
COc1ccc(/C=N/NC(=O)c2cccc(NC(=O)c3ccccc3Cl)c2)cc1	none
COc1ccc(-n2c(Cc3cccn3C)nnc2SCC(=O)Nc2cc(Cl)ccc2OC)cc1	none
COCCCn1c(SCC(=O)N2CCCC(C)C2)nnc1-c1ccco1 (stereo unspecified)	none
O=C1N=C(N2CCCCC2)S/C1=C\c1ccc(Br)cc1	TRPV1 agonist 86.6
CC(=O)N1CCN(c2ccc(NC(=O)c3cccc(Cl)c3Cl)cc2)CC1	none
NC(=O)c1cc2ccc(O)cc2oc1=NCc1ccccc1	TRPML1 agonist 59
CC1CCN(C(=O)Cn2ncc3c4ccccc4n(C)c3c2=O)CC1	none
COc1ccc(NC(=O)c2ccc3ncsc3c2)c2ccccc12	TRPV1 agonist 88
O=C(Nc1ccc(N2CCCC2)cc1)c1cccc(Cl)c1Cl	TRPV1 agonist 81.5
COc1ccc(-n2c(=S)[nH]c3ccccc3c2=S)cc1	A-T KAP1 phos 2.82µM
Cc1ccc2c(c1C)-c1c(ccc(C)c1C)C(=O)C2=O	RGS4 inh inconclusive (no result: A-T KAP1 phos, TRPV1 agonist, TRPV1 potentiator)
Cn1c(/C(C#N)=C/c2ccc(O)cc2)nc2ccccc21	TRPV1 agonist inconclusive (no result: TRPML1 inh, TRPML1 agonist)
CCc1ccc(OCCCC(=O)NCc2ccccc2)cc1	TRPV1 agonist 83.4
COc1ccc(-c2cc(C(F)F)n3ncc(C(=O)Nc4cc(C)on4)c3n2)cc1	TRPV1 agonist 85
CC1C(c2ccccc2)N(C)C(c2ccccc2)CC1(O)c1ccccc1 (stereo unspecified)	A-T KAP1 phos 10µM
Cc1ccc(C(=O)N(CC(=O)NC2CCCC2)c2cccc(F)c2)s1	none
NC(=O)C1CCN(C(=O)c2ccc3nc(-c4ccccc4)c(-c4ccccc4)nc3c2)CC1	TRPV1 agonist 81
Cc1cc(C(=O)NCCC2=CCCCC2)ccc1[N+](=O)[O-]	TRPV1 agonist 83.3
COC(=O)c1cccc(NC(=O)c2ccc3c(c2)C(=O)N(C(C)(C)C)C3=O)c1	TRPV1 agonist 107.3
O=C(NCCC1=CCCCC1)c1ccc([N+](=O)[O-])cc1	TRPV1 agonist 88.9
Cc1cc(C(C)(C)C)oc1C(=O)N(CC(=O)NC1CCCC1)Cc1ccccc1Cl	TRPV1 agonist inconclusive
COc1ccc(/C=N/Nc2ccccn2)cc1OC	none
O=C1CSC(=S)N1/N=C/c1cc(Br)c(O)c(Br)c1	RGS4 inh inconclusive, TRPML1 agonist 58.9, TRPV1 agonist inconclusive
CCCCOc1ccc(C(=O)Nc2cccc(-n3cnnn3)c2)cc1OC	TRPV1 agonist 88.5
Cc1cccc(N2CCN(S(=O)(=O)c3cnc[nH]3)CC2)c1C	none
COc1ccc(N2C(=O)C3CCCN3C2c2cccc(OC)c2OC)cc1 (stereo unspecified)	none
C/C(=N\NC(=S)Nc1c(C)cccc1C)c1ccc(OC(F)F)cc1	none
CC(C)(C)OC(=O)NCCCC[C@H](NC(=O)c1nc[nH]c1C(=O)N[C@@H](CCCCNC(=O)OC(C)(C)C)C(=O)OC(C)(C)C)C(=O)OC(C)(C)C	A-T KAP1 phos 22µM, TRPV1 potentiator inconclusive
Cc1cc(C)n(-c2cc(N3CCOCC3)ncn2)n1	none
Cc1cc(C(C)(C)C)oc1C(=O)N(CC(=O)NC1CCCC1)c1cccc(C(F)(F)F)c1	TRPML1 agonist 52, TRPV1 agonist inconclusive
CCC(C)Sc1cccc(-c2nc3ccccn3c2NCc2ccccc2)c1 (stereo unspecified)	none (no result: TRPV1 agonist, TRPV1 potentiator)
COc1cc(NC(=S)NCCN2CCOCC2)cc(OC)c1	none
O=C(Nc1cccc(S(=O)(=O)N2CCCCC2)c1)c1ccc2ncsc2c1	TRPV1 agonist 85
CC(C)(C)OC(=O)CNC(=O)c1[nH]cnc1C(=O)N[C@@H](Cc1ccccc1)C(=O)OC(C)(C)C	TRPV1 agonist 82
CCCN(CCC)C(C)C(=O)NCC1(c2ccccc2)CCCC1 (stereo unspecified)	TRPML1 inh inconclusive, TRPML1 agonist 106.9, TRPV1 agonist inconclusive
Cc1ccc(S(=O)(=O)Cc2ccc([N+](=O)[O-])cc2)cc1	none
O=C(COC(=O)c1ccc(S(=O)(=O)NCc2ccco2)cc1)Nc1ccccc1OC(F)F	none
O=C(c1ccco1)N1CCN(c2ncnc3c2[nH]c2ccc(Br)cc23)CC1	none
COc1cc(/C=C/C(=O)c2ccc3c(c2)OCO3)cc(Cl)c1O	RGS4 inh inconclusive, TRPML1 agonist 55.8, TRPV1 agonist inconclusive
CC1/C(=N/O)CC(c2ccccc2)N(C)C1c1ccccc1 (stereo unspecified)	none

Bioassay records as filed in PubChem BioAssay.
